Data on 40 sequences can be found in the OligoGym collection.
Also: reference of the scale not given here.

The first assay addresses MTDH. As to the kind of experiment: pooled miR-30 sensor sort-seq; sequence = guide strand. The conditions noted are these: shRNA.
For TTCTTCTGTTCCTCGCTCCGGA, the sensor-assay potency score (higher = more potent) is -0.0167.

For the sequence TTTTGCTTGGTATTTGACTTGG, the sensor-assay potency score (higher = more potent) is -0.198.

TATTCTTCTTGGAACCAACAGG: the sensor-assay potency score (higher = more potent) is -0.744.

As for TTAGAAGTGAAGCTCTTTCTTC, the sensor-assay potency score (higher = more potent) was -0.219.

As for TAACTTGAACATTTAGATGAGA, the sensor-assay potency score (higher = more potent) is -0.76.

As to TTGCTTACTAATCTGTAGGCAA, the sensor-assay potency score (higher = more potent) was -0.352.

As for TAGTTGAATCCAATGAACCAGA, the sensor-assay potency score (higher = more potent) was -0.602.

The target of another assay is MTF2. The description is as above. As to conditions: shRNA.
Regarding TAAAACAAGCCATCTGACCATC, the sensor-assay potency score (higher = more potent) is -1.1.

Regarding TTATCTTTTTGATAGTGCCAAG, the sensor-assay potency score (higher = more potent) was -1.55.

On to TTTGGCTTTATGTCCATCCTGT, for which the sensor-assay potency score (higher = more potent) stood at 0.854.

As to TTTATCTTTTTGATAGTGCCAA, the sensor-assay potency score (higher = more potent) is -0.334.

Consider TTTTTTTCTATGCCATTGCTTA, for which the sensor-assay potency score (higher = more potent) is -0.923.

Turning to TACTCTTCTTGACATATTGTAC, the sensor-assay potency score (higher = more potent) is -0.653.

On to TATTCTGGTCCAGAACTGCAGA, for which the sensor-assay potency score (higher = more potent) is -0.798.

In the case of TTTGCAGCACTGTAGCATCTTC, the sensor-assay potency score (higher = more potent) is -0.454.

For the sequence TTGACATATTGTACAGACCATT, the sensor-assay potency score (higher = more potent) was -1.28.

Take TATAGAACAAGGTAAATCCAAA: the sensor-assay potency score (higher = more potent) is -1.04.

Regarding TTCCACAAGATACTGCACCTTT, the sensor-assay potency score (higher = more potent) turned out to be 0.329.

As to ATGATTGAGTTGTAACTCCTGA, the sensor-assay potency score (higher = more potent) is -0.17.

The target of another assay is MTFP1. Described as above. The conditions noted are these: shRNA.
In the case of TAGCTCAGCCACACCACCGCCG, the sensor-assay potency score (higher = more potent) was -0.967.

With TCCACCGACCTCTCCAGCCTTC, the sensor-assay potency score (higher = more potent) was -1.18.

In the case of TTGGACACCAGGGAGCCAGGTG, the sensor-assay potency score (higher = more potent) was -0.945.

As for TCAGCCACACCACCGCCGCTGG, the sensor-assay potency score (higher = more potent) was -1.36.

On to TTGTCTCTAAGCTTCTGTCCAG, for which the sensor-assay potency score (higher = more potent) was -0.49.

For TAGAGCTTGCGCAGGCTGGAGT, the sensor-assay potency score (higher = more potent) is -0.938.

Consider TTTGTCAATGGCATCCGCCAGC, for which the sensor-assay potency score (higher = more potent) was -0.615.

In the case of TGTCTCTAAGCTTCTGTCCAGC, the sensor-assay potency score (higher = more potent) was -0.761.

Consider TATCGCACCCACGTGTCCCGGT, for which the sensor-assay potency score (higher = more potent) is -0.561.

In the case of TAGGAGGTTGACATGAAGCAGG, the sensor-assay potency score (higher = more potent) was -1.07.

In the case of TCCGCCAGCACGTAGGAGCTGG, the sensor-assay potency score (higher = more potent) was -1.34.

Regarding TGTTGGGTAGAGCTTGCGCAGG, the sensor-assay potency score (higher = more potent) is -1.71.

A further assay addresses MTG1. The assay is described as above. The conditions noted are these: shRNA.
For TTTCCCTTTCCTGAGGTGCTGC, the sensor-assay potency score (higher = more potent) was -0.722.

Consider TTATAGCTTTAACTCCTTCTGA, for which the sensor-assay potency score (higher = more potent) was -0.275.

For TTCTCTTTTCGGTGGTAGCGGT, the sensor-assay potency score (higher = more potent) is -0.857.

In the case of TCATCCTTTACACAGTTGGTAA, the sensor-assay potency score (higher = more potent) was -1.44.

On to TTTTGGACATCACAGCTCTGGT, for which the sensor-assay potency score (higher = more potent) was -1.25.

On to TTCTCCTTCTAAGTGTTGCATA, for which the sensor-assay potency score (higher = more potent) was -0.79.

For TAAGTGTTGCATAATTTTCTGC, the sensor-assay potency score (higher = more potent) stood at 0.0697.

As to TTTGTTGAGGGTGTACAGCAGG, the sensor-assay potency score (higher = more potent) is -0.227.

In the case of TTGGACATCACAGCTCTGGTGA, the sensor-assay potency score (higher = more potent) was -0.544.
